The results in this text go back to PubChem BioAssay (NCATS).

Inconclusive results are not listed. Active and inactive are the calls of the source. Unless noted, calls come from the whole dose curve; as a rule, active = well fitted curve in the direction sought with a large enough effect; inconclusive = small, poorly fitted or top-dose-only effect, or another doubt; inactive = no such curve, though single readings can be large; an effect the other way counts as inactive or inconclusive. Bounds are passed on as bounds.

For assay [1], the target named is Lysosomal acid glucosylceramidase (Homo sapiens) (UniProt P04062). Put plainly: Glucocerebrosidase-p2 (AID 348; in the data active = potency below about 10 µM; note: potency is the fitted concentration of half-maximal effect). The note with it: purified GBA, blue fluorogenic substrate, 40 min. The procedure, abridged:
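Normal human glucocerebrosidase (0.2 nM) with blue fluorogenic substrate (80 uM final) in citrate/phosphate pH 5.9 with 10mM sodium taurocholate, 0.01% tween-20; 40 min RT, NaOH/glycine stop; fluorescence Ex 365/Em 440; AC50 from a titration from 0.6 nM upwards.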

Assay [2] is described as follows: AP1 Signaling Pathway (AID 357; active = well fitted curve in either direction with a large enough effect, not every such curve was filed as active; note: % is set by controls: 0 for no effect and ±100 for the full control effect). The note with it: ME-180 AP-1-bla reporter, EGF-induced, beta-lactamase ratio, 5 h; at 7.69 µM (top of the series) unless noted. The procedure, abridged:
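ME-180 cells with beta-lactamase reporter under AP-1 response element, stimulated with EC50 EGF; compounds tested in titration series, 5 h at 37 °C. CCF4 substrate added 2.5 h at room temperature; 460/530 nm emission ratio gave %activity and AC50.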

Assay [3] deals with Cytochrome P450 1A2 (Homo sapiens) (UniProt P05177). Put plainly: p450-cyp1a2 (AID 410; calls by dose curve; note: potency is the fitted concentration of half-maximal effect;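 for activity change, negative = inhibition: -100% = full effect of reference inhibitor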). The procedure, abridged: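 O-Demethylation of luciferin 6' methyl ether by human CYP1A2 is monitored as luciferase luminescence. Substrate sits at Km (100uM); enzyme is 20nM. Values are scaled to 57 uM furafylline as maximal inhibition.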
Chain of Cytochrome P450 1A2 (Homo sapiens) (P05177 whole entry, looked up): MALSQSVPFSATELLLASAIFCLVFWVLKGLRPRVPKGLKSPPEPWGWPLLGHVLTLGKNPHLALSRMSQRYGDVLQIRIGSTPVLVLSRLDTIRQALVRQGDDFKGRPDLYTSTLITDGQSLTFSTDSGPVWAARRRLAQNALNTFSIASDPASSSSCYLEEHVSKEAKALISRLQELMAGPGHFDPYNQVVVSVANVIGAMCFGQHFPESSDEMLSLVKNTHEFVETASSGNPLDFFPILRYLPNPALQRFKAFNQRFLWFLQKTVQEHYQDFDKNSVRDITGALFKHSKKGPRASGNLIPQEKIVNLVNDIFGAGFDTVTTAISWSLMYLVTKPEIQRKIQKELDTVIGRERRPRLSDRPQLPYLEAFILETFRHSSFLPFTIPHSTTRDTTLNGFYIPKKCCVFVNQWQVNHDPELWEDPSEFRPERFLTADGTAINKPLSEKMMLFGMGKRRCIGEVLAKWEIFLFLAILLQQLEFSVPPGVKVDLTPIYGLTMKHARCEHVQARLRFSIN
A short description of assay [4]: NFAT Signaling Pathway (AID 444; active = well fitted curve in either direction with a large enough effect, not every such curve was filed as active;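 note: carbachol stimulus at about its EC50 of 1 µM final; % is set by controls: 0 for no effect and ±100 for the full control effect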). The note with it: Jurkat NFAT-bla M1, carbachol, beta-lactamase ratio, 5 h; at 7.69 µM (top of the series) unless noted. The procedure, abridged:
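Jurkat cells carrying an NFAT-driven β-lactamase reporter and co-transfected muscarinic M1 receptor were treated with compound plus carbachol (1 uM final, an EC50 level) for 5 h at 37 °C. CCF4 loading followed for 1 h at RT; 460/530 nm ratio gave %activity.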

A short description of assay [5]: Stat Signaling Pathway (AID 446; active = well fitted curve in either direction with a large enough effect, not every such curve was filed as active;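 note: ME-180 cervical cancer cells given 40 pM IL-6 alongside compound; SIE-controlled beta-lactamase reporter measured as 460/530 nm FRET emission ratio; % is set by controls: 0 for no effect and ±100 for the full control effect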). The following applies: ME-180 (cervical carcinoma) SIE beta-lactamase reporter, IL-6 stimulated, 5 h; at 7.69 µM (top of the series) unless noted. In a few lines:
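Normalization used AC90 stimulation (300 pM IL-6) and AC90 inhibition (125 nM pan-JAK inhibitor at 40 pM IL-6). The underlying signal is SIE-driven beta-lactamase in ME-180 cells after 5 h IL-6 exposure with compound.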

For assay [6], the target named is Glucocorticoid receptor (Homo sapiens) (UniProt P04150). Put plainly: GR-GFP Redistribution (AID 450;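 active = compounds whose dose series gives a full or clear partial fitted curve of increased nuclear translocation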; note: potency is the fitted concentration of half-maximal effect). The note with it: U2OS GR-GFP nuclear translocation, laser cytometry, 2 h.
Chain of Glucocorticoid receptor (Homo sapiens) (P04150 whole entry, looked up): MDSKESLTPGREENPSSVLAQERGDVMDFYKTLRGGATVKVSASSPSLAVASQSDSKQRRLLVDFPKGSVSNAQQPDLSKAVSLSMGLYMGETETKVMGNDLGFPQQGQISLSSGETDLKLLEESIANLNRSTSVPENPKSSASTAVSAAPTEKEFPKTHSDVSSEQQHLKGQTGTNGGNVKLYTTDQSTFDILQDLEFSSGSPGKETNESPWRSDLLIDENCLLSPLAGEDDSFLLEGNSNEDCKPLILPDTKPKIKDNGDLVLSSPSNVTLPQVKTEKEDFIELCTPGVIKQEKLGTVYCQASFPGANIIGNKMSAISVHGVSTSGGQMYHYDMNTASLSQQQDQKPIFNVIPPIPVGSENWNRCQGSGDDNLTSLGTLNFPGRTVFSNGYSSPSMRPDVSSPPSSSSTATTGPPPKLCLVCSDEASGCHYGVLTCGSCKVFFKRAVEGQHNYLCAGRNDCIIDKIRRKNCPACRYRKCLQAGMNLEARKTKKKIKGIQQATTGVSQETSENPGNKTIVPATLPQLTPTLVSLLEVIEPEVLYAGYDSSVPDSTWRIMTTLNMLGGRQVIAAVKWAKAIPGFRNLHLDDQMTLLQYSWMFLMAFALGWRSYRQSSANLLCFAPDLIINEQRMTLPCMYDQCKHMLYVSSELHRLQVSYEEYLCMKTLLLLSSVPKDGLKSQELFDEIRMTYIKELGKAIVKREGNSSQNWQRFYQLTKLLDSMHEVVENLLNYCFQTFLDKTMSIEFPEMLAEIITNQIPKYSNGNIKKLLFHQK
Assay [7] shares this target. The assay can be described thus: GR-EFC Redistribution (AID 451; calls by dose curve; note: potency is the fitted concentration of half-maximal effect). The note with it: CHO-K1 GR-EFC translocation, beta-gal luminescence, 2 h. The procedure, abridged:
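CHO-K1 cells stably expressing nuclear-localized β-gal enzyme acceptor and GR fused C-terminally to the enzyme donor fragment; ligand-driven nuclear translocation restores β-gal by complementation. Compounds titrated up to 46 uM final, 2 h at 37 °C; luminescence read.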

The target in assay [8] is Mitogen-activated protein kinase 10 (Mus musculus) (UniProt Q61831). Put plainly: JNK3 AlphaScreen Assay (AID 530; active = well fitted curve in either direction with a large enough effect, not every such curve was filed as active;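 note: kinase came from lysate of stimulated human HepG2 cells; signal reports phosphorylation of biotinylated GST-cJun 1-79 at Ser73 with 10 µM ATP; % is set by controls: 0 for no effect and ±100 for the full control effect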). The procedure, abridged: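 Phosphorylation of biotinylated GST-cJun(1-79) at Ser73 is measured by AlphaScreen proximity luminescence. Enzyme is JNK3 in HepG2 lysates activated with interleukin-1beta and tumor necrosis factor alpha; ATP is 10 uM final.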
(In Alpha technology, singlet oxygen from a donor bead excites a nearby acceptor bead.)

The target in assay [9] is 3',5'-cyclic-AMP phosphodiesterase 4B (Homo sapiens) (UniProt Q07343). Put plainly: qHTS Assay for Inhibitors of PDE-IV (AID 607; active = well fitted activation curve with a large enough effect in the main read-out, with a control signal flat, not every such curve was filed as active; note: % of control where 0% means no effect). In a few lines:
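HEK293 ACTOne cells with CNG channel (1000/well), endogenous PDE4; membrane potential dye, compounds up to 22.9 uM final. Fluorescence Ex 535/Em 590; RO 20-1724 (100 uM final) as reference.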

Assay [10] is described as follows: qHTS Assay for Lipid Storage Modulators (AID 1519; calls by dose curve). The following applies: Drosophila S3 cells, BODIPY lipid droplet/cell ratio, laser cytometry, cells loaded with oleic acid; for activity change, negative = inhibition: at 57.5 µM (top of the series). In a few lines: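 Cells seeded at 5,000 per well were treated with compounds over a concentration series and loaded with oleic acid (400 uM, as added). Lipid droplet fluorescence (488 nm excitation, 500-530 nm channel) was read by laser-scanning cytometry and normalized to 20 uM Triacsin C.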
For orientation: In qHTS, concentration-response curves come from the screen itself.

Assay [11] has as its target Dual specificity protein kinase CLK4 (Homo sapiens) (UniProt Q9HAZ1). The assay can be described thus: qHTS Assay for Inhibitors of CDC-like Kinase 4 (ADP-Glo Assay) (AID 1771). Note: nearly all actives have a fitted effect of over 70% in size. Note: potency is the fitted concentration of half-maximal effect. The procedure, abridged:
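Compounds are pin-transferred onto substrate mix (100 uM RS peptide, 1 uM ATP), then 25 nM Clk4 is added. After 1 hr at room temperature, ADP-Glo reagent runs 45 min, detection reagent 30 min, then luminescence is read.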

The target is the same in assay [12]. Put plainly: qHTS Assay for Inhibitors of CDC-like Kinase 4 (ADP-FP Assay) (AID 1795). Note: nearly all actives have a fitted effect of over 60% in size. Note: potency is the fitted concentration of half-maximal effect. In a few lines:
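Recombinant human Clk4 (6.25 nM) phosphorylated RS repeat peptide (100 uM) with 1 uM ATP in Tris pH 7.5/MgCl2/EGTA/DTT/Triton buffer for one hour. ADP was quantified by Transcreener competitive fluorescence polarization against an ADP calibration curve.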

Assay [13] deals with Ubiquitin carboxyl-terminal hydrolase 1 (Homo sapiens) (UniProt O94782). Put plainly: Inhibitors of USP1/UAF1: Pilot qHTS (AID 504865).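 Note: rhodamine fluorescence freed from ubiquitin-rhodamine substrate followed over time; top concentration of the series differs between compounds; % is set by controls: 0 for no effect and ±100 for the full control effect; nearly all actives have a fitted effect of over 35% in size.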 In a few lines:
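USP1/UAF1 complex (1nM) preincubated with compound 15 min at room temperature, then Ub-Rho substrate (150nM final) added. Fluorescence read kinetically at 480/540 nm, 6 reads every 60 seconds. Buffer: 50mM HEPES pH 7.8, 0.5mM EDTA, 0.1 mg/ml BSA, 1mM TCEP, 0.01% Tween-20.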

Assay [14] is described as follows: Primary qHTS for small molecule stabilizers of the endoplasmic reticulum resident proteome: Secreted ER Calcium Modulated Protein (SERCaMP) assay (AID 1508630). Note: % is set by controls: 0 for no effect and ±100 for the full control effect. In a few lines:
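The SH-SY5Y reporter protocol was run at 3 concentrations up to 38.3 uM (primary) or 11 concentrations (follow-up): 16 h compound, 100 nM thapsigargin for 4 h, then extracellular luciferase luminescence.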

In assay [15] the target is Cytochrome P450 3A4 (Homo sapiens) (UniProt P08684). Put plainly: qHTS Assay for Inhibitors and Substrates of Cytochrome P450 3A4 (AID 884). Note: potency is the fitted concentration of half-maximal effect; nearly all actives have a fitted effect of over 50% in size. The procedure, abridged:
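Luminescent readout of luciferin produced by CYP3A4 (20 nM) dealkylation of Luciferin-PPXE, 25 uM (its KM). NADPH-driven reaction ran 60 min at RT after 10 min compound preincubation; data scaled to 57 uM ketoconazole as 100% inhibition.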

Assay [16] has the same target. The assay can be described thus: qHTS Assay for Activators of Cytochrome P450 3A4 (AID 885). Note: nearly all actives have a fitted effect of over 65% in size. In a few lines:
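Human CYP3A4 dealkylates Luciferin-PPXE to luciferin, which luciferase detection converts to light. Substrate was at its KM (25uM), buffer 200mM KPO4, reaction 60 min at RT.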

The mark [17] stands for this setting: measured here: cell count channel max response.
The mark [18] stands for this setting: measured here: lipid channel max response.

Chain of Lysosomal acid glucosylceramidase (Homo sapiens) (P04062 whole entry, looked up): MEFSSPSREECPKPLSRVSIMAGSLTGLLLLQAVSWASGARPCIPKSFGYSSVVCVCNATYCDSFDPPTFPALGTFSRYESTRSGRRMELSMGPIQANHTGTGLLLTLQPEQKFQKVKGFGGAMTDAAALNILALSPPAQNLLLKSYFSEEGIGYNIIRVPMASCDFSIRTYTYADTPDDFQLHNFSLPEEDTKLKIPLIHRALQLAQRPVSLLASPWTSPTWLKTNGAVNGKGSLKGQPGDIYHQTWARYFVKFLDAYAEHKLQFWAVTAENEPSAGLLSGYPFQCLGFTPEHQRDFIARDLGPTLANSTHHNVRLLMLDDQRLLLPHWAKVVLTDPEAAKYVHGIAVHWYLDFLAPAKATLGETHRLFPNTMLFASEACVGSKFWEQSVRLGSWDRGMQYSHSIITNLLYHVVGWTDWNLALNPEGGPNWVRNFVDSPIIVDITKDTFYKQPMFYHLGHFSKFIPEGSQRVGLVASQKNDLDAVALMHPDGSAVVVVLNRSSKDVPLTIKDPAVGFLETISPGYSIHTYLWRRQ
Chain of 3',5'-cyclic-AMP phosphodiesterase 4B (Homo sapiens) (Q07343 whole entry, looked up): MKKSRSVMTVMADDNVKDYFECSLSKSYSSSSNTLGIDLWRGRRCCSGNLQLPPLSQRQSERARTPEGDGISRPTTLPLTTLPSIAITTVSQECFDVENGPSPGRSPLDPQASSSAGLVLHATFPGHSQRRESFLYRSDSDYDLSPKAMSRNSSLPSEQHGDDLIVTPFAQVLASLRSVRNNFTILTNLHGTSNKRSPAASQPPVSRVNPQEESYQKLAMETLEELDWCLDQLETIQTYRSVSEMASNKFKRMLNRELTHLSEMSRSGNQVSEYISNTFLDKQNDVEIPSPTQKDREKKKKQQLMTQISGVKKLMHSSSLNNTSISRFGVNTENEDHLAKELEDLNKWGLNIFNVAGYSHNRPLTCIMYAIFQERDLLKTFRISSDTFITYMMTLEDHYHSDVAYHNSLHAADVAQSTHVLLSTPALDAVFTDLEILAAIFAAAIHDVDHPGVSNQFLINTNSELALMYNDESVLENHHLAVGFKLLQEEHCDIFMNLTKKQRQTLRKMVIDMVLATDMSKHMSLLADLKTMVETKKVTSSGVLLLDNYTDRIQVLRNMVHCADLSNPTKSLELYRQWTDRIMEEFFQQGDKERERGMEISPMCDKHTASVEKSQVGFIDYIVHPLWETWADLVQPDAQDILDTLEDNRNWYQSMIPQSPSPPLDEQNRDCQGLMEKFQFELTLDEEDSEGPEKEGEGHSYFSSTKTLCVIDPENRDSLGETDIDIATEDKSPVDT
Chain of Cytochrome P450 3A4 (Homo sapiens) (P08684 whole entry, looked up): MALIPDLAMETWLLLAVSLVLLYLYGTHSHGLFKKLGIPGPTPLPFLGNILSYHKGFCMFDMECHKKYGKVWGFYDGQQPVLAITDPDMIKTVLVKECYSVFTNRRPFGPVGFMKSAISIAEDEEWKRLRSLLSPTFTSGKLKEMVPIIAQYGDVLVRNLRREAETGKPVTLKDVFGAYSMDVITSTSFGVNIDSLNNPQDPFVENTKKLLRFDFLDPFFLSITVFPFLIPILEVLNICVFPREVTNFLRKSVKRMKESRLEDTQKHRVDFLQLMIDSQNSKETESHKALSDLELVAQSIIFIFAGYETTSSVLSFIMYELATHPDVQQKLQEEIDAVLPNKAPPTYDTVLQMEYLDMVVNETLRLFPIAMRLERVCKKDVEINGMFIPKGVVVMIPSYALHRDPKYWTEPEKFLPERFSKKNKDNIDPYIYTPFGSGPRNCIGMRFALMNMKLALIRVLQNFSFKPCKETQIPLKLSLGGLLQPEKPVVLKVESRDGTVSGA
Chain of Dual specificity protein kinase CLK4 (Homo sapiens) (Q9HAZ1 whole entry, looked up): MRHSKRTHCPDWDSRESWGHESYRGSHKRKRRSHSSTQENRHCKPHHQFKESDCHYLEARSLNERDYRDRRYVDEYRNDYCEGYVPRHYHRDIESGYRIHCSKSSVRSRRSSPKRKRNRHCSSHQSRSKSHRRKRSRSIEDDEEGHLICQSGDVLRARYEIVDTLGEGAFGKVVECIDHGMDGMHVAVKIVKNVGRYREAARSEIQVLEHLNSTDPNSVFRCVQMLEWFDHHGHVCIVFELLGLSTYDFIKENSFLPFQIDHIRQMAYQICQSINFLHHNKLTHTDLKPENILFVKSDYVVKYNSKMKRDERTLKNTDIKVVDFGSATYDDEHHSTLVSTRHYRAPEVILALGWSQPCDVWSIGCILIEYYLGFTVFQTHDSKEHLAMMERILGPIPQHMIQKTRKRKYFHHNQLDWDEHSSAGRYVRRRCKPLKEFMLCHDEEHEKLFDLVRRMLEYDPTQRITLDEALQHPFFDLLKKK
Chain of Ubiquitin carboxyl-terminal hydrolase 1 (Homo sapiens) (O94782 whole entry, looked up): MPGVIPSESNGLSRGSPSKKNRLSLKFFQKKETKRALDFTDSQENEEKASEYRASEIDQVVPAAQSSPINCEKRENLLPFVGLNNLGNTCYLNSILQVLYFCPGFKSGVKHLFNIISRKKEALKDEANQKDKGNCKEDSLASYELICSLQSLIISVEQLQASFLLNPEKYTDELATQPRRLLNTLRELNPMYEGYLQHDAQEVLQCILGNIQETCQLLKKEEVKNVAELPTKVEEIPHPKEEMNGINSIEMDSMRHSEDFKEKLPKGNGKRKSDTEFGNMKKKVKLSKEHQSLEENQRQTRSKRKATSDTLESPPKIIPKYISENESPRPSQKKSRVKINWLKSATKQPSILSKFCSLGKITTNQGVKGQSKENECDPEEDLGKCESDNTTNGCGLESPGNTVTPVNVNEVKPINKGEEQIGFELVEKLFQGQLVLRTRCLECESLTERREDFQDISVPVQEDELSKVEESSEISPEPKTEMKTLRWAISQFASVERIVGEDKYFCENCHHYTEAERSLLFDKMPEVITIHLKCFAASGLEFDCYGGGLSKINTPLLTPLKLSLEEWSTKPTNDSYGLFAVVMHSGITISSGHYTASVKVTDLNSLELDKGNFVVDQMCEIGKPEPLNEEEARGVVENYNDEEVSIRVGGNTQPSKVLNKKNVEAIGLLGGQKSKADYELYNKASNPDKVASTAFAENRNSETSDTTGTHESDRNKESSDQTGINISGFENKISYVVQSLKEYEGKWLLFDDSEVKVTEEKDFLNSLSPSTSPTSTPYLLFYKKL

For `CN(C)C(=O)c1ccc(-c2cncnc2N2CCNCC2)cc1`, the Potency in assay [1] is > 11.4 µM (inactive); in assay [6], > 46 µM (inactive); in [7], > 46 µM (inactive). Further, the activity change, negative = inhibition in assay [2] is -5.59% (inactive); in [4] it was 10.6% (inactive); in assay [10], 5.34% (inactive). The Potency entry in assay [3], in assay [9], in assay [11], in [12], in assay [13] and in [14] was “inactive” in each case. Besides, the activity, negative = inhibition in assay [5] is 9.81% (inactive). Also, the compound was called inactive in [8]. Besides, the max response is 16.8% in assay [10] (setting [17]) and 20.2% in assay [10] (setting [18]).

Turning to `Fc1ccc(Nc2ncncc2-c2ccoc2)cc1`, the Potency in assay [1] is > 11.4 µM (inactive); in assay [3] it was 0.316 µM (active); in [6], > 46 µM (inactive); in [7] it was > 46 µM (inactive); in [15], 0.501 µM (active); in assay [11] it was 10 µM (active). Moreover, the Potency in [12] was 5.01 µM (active). Moreover, the activity change, negative = inhibition was -7.98% (inactive) in [2], 2.9% (inactive) in assay [4] and 4.26% (inactive) in assay [10]. Also, the activity, negative = inhibition in [5] was 4.97% (inactive). In [8], the call was inactive. Also, the Potency entry in assay [16], in assay [13] and in [14] was “inactive” each time. For the same compound, the max response in [10] (setting [17]) was 9.18%; in assay [10] (setting [18]), 12.6%.

Regarding `Cn1c(=O)cnc2cnc(OCc3ccccc3)nc21`, the Potency in [1] was > 11.4 µM (inactive); in assay [6] it was > 9.22 µM (inactive); in assay [7], > 46 µM (inactive); in [11] it was 20 µM (active). The results for the activity change, negative = inhibition in assay [2], in assay [4] and in [10] were -10.8% (inactive), 0.699% (inactive) and 9.09% (inactive), respectively. The activity, negative = inhibition in [5] was -10.5% (inactive). For the same compound, the compound was classed as inactive in [8]. Also, the Potency entry in assay [9], in assay [13] and in assay [14] was “inactive” throughout. Also, the max response in [10] (setting [17]) was determined as 18.8%; in assay [10] (setting [18]), 26%.

With `CS(=O)(=O)Nc1cccc(-c2ccc3ncnc(N4CCNCC4)c3c2)c1`, the Potency was > 11.4 µM (inactive) in [1]; 12.6 µM (active) in assay [3]; > 46 µM (inactive) in [6]; > 46 µM (inactive) in assay [7]; 15.8 µM (active) in [11]; 5.01 µM (active) in [12]. For the same compound, the activity change, negative = inhibition in [2] is -1.37% (inactive); in [4], 23.1% (inactive); in assay [10] it was 5.65% (inactive). Also, the activity, negative = inhibition in assay [5] was -16.8% (inactive). In [8], the compound was called inactive. Also, the Potency entry in [9], in assay [16], in [13] and in [14] was “inactive” in each case. Also, the max response in [10] (setting [17]) stood at 18.2%; in [10] (setting [18]) it was 22.6%.

Turning to `CS(=O)(=O)Nc1cccc(-c2ccc3ncnc(NC4CCNCC4)c3c2)c1`, the Potency was > 11.4 µM (inactive) in assay [1]; > 46 µM (inactive) in [6]; > 46 µM (inactive) in [7]; 7.08 µM (active) in assay [11]; 11.2 µM (active) in assay [12]. Besides, the figures for the activity change, negative = inhibition in assay [2], in assay [4] and in assay [10] were 6.55% (inactive), 0.249% (inactive) and 4.99% (inactive), respectively. The activity, negative = inhibition in assay [5] was 4.8% (inactive). Also, the compound was classed as inactive in assay [8]. Further, the Potency result in assay [9], in [13] and in [14] was “inactive” in each case. Moreover, the max response in assay [10] (setting [17]) worked out at 3.42%; in assay [10] (setting [18]), 11%.

`CN(C)c1ncc2nc(-c3cccc(C#N)c3)c(=O)n(CCC#N)c2n1`: the Potency was > 11.4 µM (inactive) in [1], > 9.22 µM (inactive) in assay [6] and > 46 µM (inactive) in [7]. Moreover, the activity change, negative = inhibition in [2] was -2.98% (inactive); in [4] it was 4.07% (inactive); in assay [10], 1.84% (inactive). Moreover, the Potency result in assay [3], in assay [9], in assay [11], in assay [12], in assay [13] and in assay [14] was “inactive” in each case. Also, the activity, negative = inhibition in assay [5] was -8.5% (inactive). Besides, the compound was classed as inactive in assay [8]. Further, the max response in assay [10] (setting [17]) came to 5.81%; in [10] (setting [18]) it was 7.25%.
